Results taken from PubChem BioAssay (NCATS).
Results filed as inconclusive are left out. The source made the active and inactive calls. The call rests on the fitted dose curve; in most records, active means well fitted curve in the direction sought with a large enough effect; inconclusive means small, poorly fitted or top-dose-only effect, or another doubt; inactive means no such curve, though single readings can be large; an effect the other way counts as inactive or inconclusive.

What was measured:
[1] = BET inhibitor-based combinations targeting novel dependencies in MECOM-rearranged (r) AML: SET-2 cell line (AID 2202231); conditions: SET-2 AML cells viability, CellTiter-Glo luminescence, 48 h; viability: stronger effect = lower value, concentration not given here; further: nearly all actives have a fitted effect of over 35% in size;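 on viability: plate controls were DMSO treated cells for no effect and wells without cells for full effect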
Outline: (§1)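 Readout: CellTiter-Glo luminescence. Exposure: 48 h, 11 concentrations, 500 cells/well. Metric: AUC and within-line Z-AUC after DMSO/empty-well normalization.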

[2] = BET inhibitor-based combinations targeting novel dependencies in MECOM-rearranged (r) AML: OCI-AML3 cell line (AID 2202232); conditions: Potency: OCI-AML3 viability; further: nearly all actives have a fitted effect of over 35% in size
Outline: as §1

[3] = BET inhibitor-based combinations targeting novel dependencies in MECOM-rearranged (r) AML: AML-191 cell line (AID 2202236; further: nearly all actives have a fitted effect of over 35% in size)
Outline: as §1

[4] = BET inhibitor-based combinations targeting novel dependencies in MECOM-rearranged (r) AML: AML-194 cell line (AID 2202237; further: nearly all actives have a fitted effect of over 40% in size)
Outline: as §1

[5] = BET inhibitor-based combinations targeting novel dependencies in MECOM-rearranged (r) AML: HNT-34 cell line (AID 2202234); further: nearly all actives have a fitted effect of over 35% in size
Outline: (§2)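 Seeding density was 500 cells/well, and drug exposure lasted 48 hr under standard culture conditions. Read-out used CellTiter-Glo reagent with a 15 min room-temperature incubation before luminescence measurement; AUC and Z-AUC summarize the normalized responses.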

[6] = BET inhibitor-based combinations targeting novel dependencies in MECOM-rearranged (r) AML: UCSD-AML1 cell line (AID 2202235); further: nearly all actives have a fitted effect of over 40% in size
Outline: as §2

[7] = BET inhibitor-based combinations targeting novel dependencies in MECOM-rearranged (r) AML: MV-4-11 cell line (AID 2202233); further: nearly all actives have a fitted effect of over 45% in size
Outline: as §2
Potency means the concentration at half of the fitted maximal effect.

Structure (SMILES)	viability [1]	Potency [2]	Potency [3]	Potency [4]	Potency [5]	Potency [1]	Potency [6]	Potency [7]
CC(C)(c1ccc(OCC(O)CO)cc1)c1ccc(OCC(O)CCl)cc1 (stereo not drawn)	60% (inactive)	inactive	inactive	inactive				
O=C1CC[C@H](N2Cc3c(OCc4ccc(CN5CCOCC5)cc4)cccc3C2=O)C(=O)N1	102% (inactive)	inactive	inactive	inactive	inactive			
C#CCN(C)CC1=Cc2ccccc2Oc2ccccc21	106% (inactive)	inactive	inactive	inactive	inactive			
C=C1C(=O)OC2/C=C(/C)CC/C=C(/C)CCC12 (stereo not drawn)		18.6 µM (active)	26.3 µM (active)			20.9 µM (active)		
CC1(C)SCCN(S(=O)(=O)c2ccc(OCC#CCO)cc2)[C@H]1C(=O)NO	96.5% (inactive)	inactive	inactive					
COc1ccnc(CS(=O)c2nc3ccc(OC(F)F)cc3[nH]2)c1OC (stereo not drawn)	114% (inactive)	23.5 µM (active)	inactive	inactive	inactive		inactive	
C[C@@H](O[C@H]1OCCN(Cc2n[nH]c(=O)[nH]2)[C@@H]1c1ccc(F)cc1)c1cc(C(F)(F)F)cc(C(F)(F)F)c1		18.6 µM (active)	16.6 µM (active)		18.6 µM (active)	20.9 µM (active)		
O=C(O)c1ccccc1-c1ccc(/C=c2\sc3nc4cc(Br)cnc4n3c2=O)o1	92.3% (inactive)	inactive	inactive	inactive			inactive	
CNC(=O)CCc1cc(-c2ccc(-c3ccc(C(F)(F)F)cc3)cc2)n(-c2ccc(N3CCNCC3)cc2)n1		5.9 µM (active)	5.9 µM (active)	7.42 µM (active)	8.33 µM (active)	7.42 µM (active)		
Cc1ccc(C2=Nc3ccc(Cl)cc3OC2)cc1		10.5 µM (active)	inactive	inactive		8.33 µM (active)		
Nc1nc(N)c2nc(-c3cccc(Cl)c3)c(N)nc2n1		2.95 µM (active)	5.25 µM (active)			0.372 µM (active)		
CCS(=O)(=O)N1CCC(C(C)n2c(C)c(C(=O)NCc3c(OC)cc(C)[nH]c3=O)c3ccccc32)CC1 (stereo not drawn)	108% (inactive)	inactive	inactive	inactive	inactive			
O=C(Nc1cccc(C(F)(F)F)c1)c1cccc2cc(Oc3cc(CO)ncn3)ccc12	103% (inactive)	inactive	inactive	inactive			inactive	
CC(=O)NCCCS(=O)(=O)O	115% (inactive)	inactive	inactive	inactive	inactive			
CN[C@@H](C)C(=O)N[C@@H]1C(=O)N(Cc2c(C)ccc3ccccc23)c2ccc(C#N)cc2N(C(C)=O)[C@H]1C	102% (inactive)	inactive		inactive			inactive	
CC[C@H]1OC(=O)[C@H](C)C(=O)[C@H](C)[C@@H](O[C@H]2O[C@H](C)C[C@H](N(C)C)[C@H]2O)[C@](C)(OC)C[C@@H](C)C(=O)[C@H](C)[C@H]2N(CCCCn3cnc(-c4cccnc4)c3)C(=O)O[C@]12C	101% (inactive)	inactive	inactive	inactive			inactive	
c1ccc(-c2nn3c(c2-c2ccnc4cc(OCCN5CCOCC5)ccc24)CCC3)nc1	81.4% (inactive)	inactive	18.6 µM (active)				20.9 µM (active)	
NC(=S)N/N=C/c1ncccc1N		5.25 µM (active)	23.5 µM (active)	20.9 µM (active)	16.6 µM (active)	16.6 µM (active)	5.9 µM (active)	
NC(=O)C1=C(O)[C@@]2(O)C(=O)C3=C(O)c4c(O)cccc4C[C@H]3C[C@H]2CC1=O		3.72 µM (active)	7.42 µM (active)	10.5 µM (active)	8.33 µM (active)	4.68 µM (active)		
CNC(=O)[C@H](Cc1c[nH]c2ccccc12)NC(=O)[C@@H](CC(=O)NO)CC(C)C	112% (inactive)	inactive	inactive				inactive	
CN1C(=O)[C@@H](NC(=O)c2cc(Cc3ccccc3)on2)COc2ccccc21	73.2% (inactive)	inactive	inactive					
OCCn1cc(-c2ccc3c(c2)CC/C3=N\O)c(-c2ccncc2)n1	102% (inactive)	2.35 µM (active)					inactive	
C=C1C(=CC=C2CCC[C@]3(C)[C@@H]([C@H](C)C=C[C@H](C)C(C)C)CC[C@@H]23)C[C@@H](O)C[C@@H]1O			23.5 µM (active)		18.6 µM (active)	23.5 µM (active)	inactive	16.6 µM (active)
CC[C@H](Nc1ncnc2nc[nH]c12)c1oc2ccccc2c(=O)c1-c1cccc(F)c1	93.4% (inactive)							6.61 µM (active)
